The source of these data is PubChem BioAssay.

The structures appear in SMILES notation.

A short description of the assay: small-molecule microarray binders of probe aEGFR, primary screen, biochemical, biotinylated probe, 635/667 nm fluorescence (AID 1097).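 Further: probe is a biotinylated anti-EGFR antibody binding compounds printed on slides; score combines fluorescence near 667 nm and signal to noise of each spot.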 As to conditions: higher = more signal.
As for `O=C1NC(=O)C2C1C=CC(C(O)c1ccc([N+](=O)[O-])cc1)N2Nc1ccccn1` (stereo not given), the composite z-score was -0.0355.
Compound `CN1C(=O)C2C=CC(C(O)c3ccc(-c4ccccc4)s3)N(NC(=O)OC(C)(C)C)C2C1=O` (stereo not given) displayed a composite z-score of -0.033.
As for `CN(C)CCCNC(=O)[C@@]1(C)c2ccccc2C(=O)N(Cc2ccc(OC(F)(F)F)cc2)[C@H]1c1ccc(CO)cc1`, the composite z-score was -0.229.
As to `COCCCNC(=O)[C@@]1(CCS(=O)(=O)c2ccccc2)COC(c2ccc(OCCCO)cc2)=N1`, the composite z-score was 0.195.
`COC(=O)[C@@]1(Cc2ccc(OC)cc2)[C@H]2c3cc(C(=O)N4CCCC4)n(Cc4ccc(C(F)(F)F)nc4)c3C[C@H]2CN1C(=O)c1ccccc1` came in with a composite z-score of 0.131.
In turn, `COC(=O)C(CC#Cc1ccc2c(c1)[C@]1(C(=O)N2)[C@H](c2ccccc2OCCO)N2[C@H](c3ccccc3)[C@H](c3ccccc3)OC(=O)[C@H]2[C@@H]1C(=O)N1CCc2cc(OC)c(OC)cc2C1)C(=O)OC` registered a composite z-score of 0.0355.
As for `COc1ccc(C(O)C2C=CC3C(=O)N(C)C(=O)C3N2N(c2ccccc2)c2ccccc2)cc1` (stereo not given), the figure is -0.111; as for `COCCOC(=O)N1C(=O)[C@@]2(c3cc(C#CCC(C(=O)OC)C(=O)OC)ccc31)[C@H](C(=O)Nc1nc3ccccc3s1)[C@H]1C(=O)O[C@H](c3ccccc3)[C@H](c3ccccc3)N1[C@@H]2c1ccc(O)cc1`, 0.107; as for `CC(C)(C)N1CC=CC23O[C@@H]4C=CCCOC(=O)C4[C@H]2C(=O)N(CCCCCCO)[C@@H]3C1=O` (stereo not given in full), -0.238.
As for `O=C1C[C@@](C(=O)NCc2ccccc2)(c2ccc([N+](=O)[O-])cc2)[C@@H](c2ccc(CO)cc2)N1C1CCCCC1`, the figure is -0.14.
